Laboratory results reported in PMC5540273 (PLoS ONE, 2017).
Where two headings read alike, the source gives them in different places.

Tests used:
TAOK1 = settings: concentration: 1 μM, replicates: in singlicate; n = 1
TAOK2 = settings: concentration: 1 μM, replicates: in singlicate; n = 1
TAOK3 = settings: concentration: 1 μM, replicates: in singlicate; n = 1
TBK1 = settings: concentration: 1 μM, replicates: in singlicate; n = 1
TEC = settings: concentration: 1 μM, replicates: in singlicate; n = 1
TESK1 = settings: concentration: 1 μM, replicates: in singlicate; n = 1
TGFBR1 = settings: n = 1
TGFBR2 = settings: concentration: 1 μM, replicates: in singlicate; n = 1
TIE1 = settings: concentration: 1 μM, replicates: in singlicate; n = 1
TIE2 = tested on: T1, TIE2; settings: concentration: 1 μM, replicates: in singlicate; n = 1
T1 construct: gene TEK

[1] = concentration: 1 μM, replicates: in singlicate
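Note: KINOMEscan kinase panel screen.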

| SMILES | %Inh (TAOK1) | %Inh (TAOK2) | %Inh (TAOK3) | %Inh (TBK1) | %Inh (TEC) | %Inh (TESK1) | %Inh (TGFBR1; [1]) | %Inh (TGFBR2) | %Inh (TIE1) | %Inh (TIE2) | %Inh (TGFBR1; 1 µM) |
| --- | --- | --- | --- | --- | --- | --- | --- | --- | --- | --- | --- |
| Cc1ccc(NC(=O)Nc2ccc(Cl)c(C(F)(F)F)c2)cc1-c1ccc(C(=O)Nc2ccncc2)cc1 [GSK1398470] | 0% | 0% | 0% | 17% | 8% | 23% | 0% | 7% | 6% | 0% |  |
| O=C1NC(=O)C(c2ccc(Cl)cc2)=C1Nc1ccc(O)cc1 [SB-340867] | 0% | 0% | 0% | 0% | 0% | 12% | 1% | 0% | 0% | 0% |  |
| c1ccc(-c2ccnc3[nH]ccc23)cc1 [SB-693578] | 0% | 0% | 0% | 11% | 5% | 43% | 0% | 10% | 0% | 0% |  |
| Cn1cncc1-c1cc2c(Nc3ccc(OCc4ccccc4)cc3)ncnc2cn1 [GW281179] | 0% | 0% | 0% | 0% | 0% | 35% | 0% | 0% | 0% | 0% |  |
| O=C(Nc1n[nH]c2nc(-c3ccco3)c(Br)cc12)C1CCN(Cc2ccccc2)C1.O=C(O)[C@H](O)[C@@H](O)C(=O)O (stereo not shown) [SB-742034] | 0% | 0% | 10% | 18% | 8% | 23% | 0% | 21% | 0% | 17% |  |
| COC(=O)C(NC(=O)NC1CCN(c2ccnc(Nc3ccc(F)cc3)n2)C1)c1ccccc1 (stereo not shown) [GSK1379712] | 0% | 0% | 0% | 18% | 11% | 0% | 26% | 0% | 0% | 0% |  |
| CNc1nc(-c2ccc3c(N)n[nH]c3c2)cc(N2C[C@@H](C(=O)Nc3ccccc3)CC[C@H]2C)n1 [GSK2298859] | 0% | 0% | 0% | 14% | 4% | 24% | 12% | 0% | 0% | 0% |  |
| Nc1cccc(-c2ccc3c(N)n[nH]c3c2)n1 [GSK2192730] | 1% | 0% | 0% | 18% | 0% | 13% | 3% | 0% | 0% | 0% |  |
| Fc1ccc(-c2nn3cccc(F)c3c2-c2ccncc2)cc1 [GW475620] | 0% | 0% | 0% | 22% | 0% | 4% | 17% | 11% | 7% | 1% |  |
| CC(=O)c1c(C)c2cnc(Nc3ccn(C)n3)nc2n(C2CCCC2)c1=O | 0% | 0% | 0% | 0% | 0% | 4% | 0% | 0% | 0% | 0% |  |
| COC(=O)c1cccc(NC(=O)NC2CCN(c3ccnc(Nc4ccc(F)cc4)n3)C2)c1 (stereo not shown) [GSK1379725] | 0% | 0% | 0% | 0% | 0% | 15% | 0% | 0% | 0% | 0% |  |
| CNC(=O)c1ccc(C)c(-n2c(C)cc(OCc3ccc(F)cc3F)c(Br)c2=O)c1 | 0% | 0% | 0% | 0% | 1% | 13% | 0% | 0% | 1% | 0% |  |
| CC(=O)c1c(C)c2cnc(Nc3ccc(N4CCNCC4)cn3)nc2n(C2CCCC2)c1=O | 0% | 0% | 0% | 4% | 0% | 12% | 3% | 0% | 0% | 0% |  |
| Cn1cncc1C(=O)NC1CCN(c2ccnc(Nc3ccc(F)cc3)n2)C1 (stereo not shown) [GSK1379717] | 0% | 0% | 0% | 9% | 4% | 98.9% | 26% | 0% | 0% | 0% |  |
| COc1ccc(Nc2nccc(N3CCC(NC(=O)C(C)c4ccc(Cl)cc4)CC3)n2)cc1 (stereo not shown) [GSK1379812] | 0% | 0% | 0% | 21% | 0% | 0% | 3% | 0% | 0% | 0% |  |
| CCCCc1nn2ncccc2c1-c1ccnc(NC2CC2)n1 [GW684374] | 0% | 0% | 0% | 7% | 3% | 13% | 29% | 7% | 0% | 0% |  |
| O=c1cc(N2CCOCC2)nc2n(Cc3cccc(Cl)c3Cl)c3ccccc3n12 [GSK2299009] | 0% | 0% | 0% | 22% | 20% | 17% | 0% | 0% | 24% | 5% |  |

| SMILES | %Inh (TAOK1) | %Inh (TAOK2) | %Inh (TAOK3) | %Inh (TBK1) | %Inh (TEC) | %Inh (TESK1) | %Inh (TGFBR1; [1]) | %Inh (TGFBR2) | %Inh (TIE1) | %Inh (TIE2) | %Inh (TGFBR1; 1 µM) |
| --- | --- | --- | --- | --- | --- | --- | --- | --- | --- | --- | --- |
| O=C(Nc1n[nH]c2nc(-c3cccs3)c(Br)cc12)C1CCCC1 [SB-743341] | 0% | 0% | 0% | 0% | 0% | 25% | 19% | 7% | 33% | 15% |  |
| CSc1ccc(-c2nc3n(c2-c2ccncc2)CCC3)cc1 [SKF-105561] | 0% | 14% | 9% | 0% | 11% | 8% | 15% | 13% | 0% | 0% |  |
| Cc1nccc(-c2c(-c3ccc(F)cc3)ncn2CCCN2CCOCC2)n1.Cl [SB-282975] | 4% | 12% | 0% | 16% | 15% | 37% | 1% | 0% | 0% | 99.9% |  |
| COc1ccc(CSc2nnc(-c3ccc4ncsc4c3)o2)cc1C(F)(F)F | 31% | 9% | 0% | 13% | 0% | 3% | 5% | 19% | 0% | 19% |  |
| CC(C)c1cc(-c2ccc3c(N)n[nH]c3c2)nc(N)n1 [GSK2250882] | 0% | 0% | 0% | 13% | 0% | 35% | 0% | 0% | 0% | 0% |  |
| COc1ccc(Nc2nccc(NCCNC(=O)Nc3cc(C)ccc3C)n2)cc1 [GSK1379899] | 0% | 0% | 1% | 0% | 16% | 7% | 0% | 0% | 0% | 0% |  |
| Cc1ccc(NC(=O)Nc2ccc(Cl)cc2)cc1-c1ccc(C(=O)Nc2ccncc2)cc1 [GSK1398472] | 0% | 0% | 0% | 8% | 0% | 54% | 3% | 0% | 0% | 0% |  |
| CCn1c(-c2ccccc2)nc2cnccc21 [SB-733416] | 0% | 0% | 1% | 0% | 0% | 9% | 0% | 8% | 0% | 0% |  |
| CCn1c(-c2c(N)noc2C)nc2cnccc21 [SB-737856] | 0% | 0% | 0% | 0% | 1% | 54% | 4% | 0% | 0% | 0% |  |
| Cc1ccc(-c2nc(Nc3ccncc3)c3ccccc3n2)s1 [GSK189015] | 0% | 0% | 5% | 7% | 8% | 61% | 6% | 21% | 19% | 12% |  |
| Fc1ccc(-c2nc3n(c2-c2ccncc2)CCS3)cc1 [GI98581] | 0% | 0% | 0% | 5% | 1% | 23% | 26% | 8% | 19% | 0% |  |
| Cc1ccc(NC(=O)Nc2ccccc2F)cc1-c1ccc(C(=O)Nc2ccncc2)cc1 [GSK1398477] | 0% | 0% | 0% | 13% | 24% | 2% | 0% | 13% | 35% | 0% |  |
| O=c1cc(N2CCOCC2)nc2n(Cc3ccccc3F)ccn12 [GSK2297428] | 0% | 0% | 0% | 15% | 0% | 3% | 0% | 0% | 0% | 0% |  |
| COC(=O)C(Cc1ccccc1)NC(=O)NC1CCN(c2ccnc(Nc3ccc(F)cc3)n2)C1 (stereo not shown) [GSK1379714] | 0% | 0% | 0% | 21% | 0% | 16% | 20% | 0% | 16% | 0% |  |
| Cc1ccccc1-c1cc(-c2c[nH]nc2-c2ccccn2)ccn1 [GW680061] | 0% | 0% | 0% | 0% | 15% | 24% |  | 0% | 6% | 0% | 5% |
| FC(F)(F)c1ccccc1-c1cc(-c2c[nH]nc2-c2ccccn2)ccn1 [GW679396] | 0% | 0% | 0% | 18% | 1% | 14% |  | 10% | 0% | 7% | 0% |
| COc1cccc(NC(=O)Nc2ccc(C)c(-c3ccc(C(=O)Nc4ccncc4)cc3)c2)c1 [GSK1398474] | 0% | 0% | 4% | 29% | 5% | 19% | 0% | 0% | 0% | 0% |  |
